Shown are actives, neighbours in structure and some others; about 4% of the full set was active somewhere.
TIM10 inh – inhibits growth of TIM10 yeast strain. actives 1.4% (n = 330,000). inhibition, % at 10 µM. S. cerevisiae TIM10 strain growth, BacTiter-Glo luminescence, 24 h;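 active = inhibition of 40% or more at the single tested concentration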;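 also: wild-type TIM10 isogenic control strain grown at permissive 25 °C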
NLRP3 yeast inh – blocks the NALP3 inflammasome reconstituted in yeast | Yeast reconstituted NLRP3/ASC/caspase-1, beta-gal luminescence, 24 h | inhibition, % at 10 µM | actives 0.39% (n = 330,000) | AID 2825;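 active = inhibition of 50% or more; inactive = inhibition below 50%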;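 also: plate controls were induced DMSO wells for no effect and uninduced yeast grown without galactose for full effect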
tim10-1 inh – tim10-1 yeast growth inhibition | S. cerevisiae tim10-1 ts strain growth, BacTiter-Glo, 24 h | inhibition, % at 20 µM | actives 2.2% (n = 330,000) | AID 463190;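 active = inhibition of at least 40%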;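 also: mutant grown at 25 °C; 0% = DMSO wells with yeast and 100% = wells holding no yeast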
NALP1 inh – NALP1 inhibition; S. cerevisiae NALP1/ASC/caspase-1 growth, X-gal OD620, 72 h; inhibition, % at 10 µM; actives 0.61% (n = 280,000); in the data active = inhibition mostly above about 24%, no sharp cut-off; inactive = mostly below about 32%
tim23-1 inh – growth inhibitors of tim23-1 mutant yeast; inhibition, % at 20 µM; AID 463212; actives 1.3% (n = 330,000); S. cerevisiae tim23-1 growth, BacTiter-Glo luminescence, 24 h;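 active = growth inhibition of the mutant yeast at or above 50%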;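 also: temperature-sensitive mutant grown at 25 °C; plate controls were DMSO-treated mutant yeast for no effect and medium wells lacking yeast for full effect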
tim23-1 conf – tim23-1 yeast growth inhibition, confirmed; actives 83% (n = 4,400); S. cerevisiae tim23-1 growth, BacTiter-Glo luminescence, 24 h; shares compounds with tim23-1 inh; AID 463218; inhibition, % at 20 µM;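 active = inhibition above about 39% in either of two replicate wells at 20 µM, limit read from the data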;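 also: temperature-sensitive tim23-1 mutant grown at 25 °C; 0% = DMSO wells with yeast and 100% = medium wells without yeast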
An asterisk follows results filed as active.

What do the screens show for `CCc1nnc(N2C(=O)c3ccc(Oc4ccc([N+](=O)[O-])cc4)cc3C2=O)s1`?
TIM10 inh: 34.4; NLRP3 yeast inh: 16.8; tim10-1 inh: 29.3; NALP1 inh: 32.8; tim23-1 inh: 63.7*; tim23-1 conf: 39.0

What do the screens show for `O=C(Nc1cccc(Cl)c1)C1=Cc2cc(Cl)ccc2OC1`?
TIM10 inh: 27.8; NLRP3 yeast inh: 18.2; tim10-1 inh: 1.0; NALP1 inh: 8.4; tim23-1 inh: -8.9

Results for COc1ccc(O)c(C(=O)c2cnn(C(=O)c3cc(C)oc3C)c2)c1 ?
TIM10 inh: 7.2; NLRP3 yeast inh: -0.5; tim10-1 inh: 29.0; NALP1 inh: -8.8; tim23-1 inh: 58.2*; tim23-1 conf: 55.1*

How did CC(Nc1nc(N2CCNCC2)nc2ccccc12)c1ccccc1 (centres undefined) do in these assays?
TIM10 inh: -12.2; NLRP3 yeast inh: -3.4; tim10-1 inh: -3.8; NALP1 inh: 12.3; tim23-1 inh: -4.5

How did CC1CCCCN1C(=O)c1cc(-c2ccc(Cl)c(Cl)c2)on1 (centres undefined) do in these assays?
TIM10 inh: 21.0; NLRP3 yeast inh: 17.1; tim10-1 inh: 15.0; NALP1 inh: 9.1; tim23-1 inh: 30.3

How did N#Cc1nc(-c2cccs2)oc1NCc1ccccc1Cl do in these assays?
TIM10 inh: 14.2; NLRP3 yeast inh: 18.0; tim10-1 inh: 38.0; NALP1 inh: -6.0; tim23-1 inh: 55.6*; tim23-1 conf: 53.5*

What do the screens show for `Cc1ccc(S(=O)(=O)Nc2nccs2)cc1[N+](=O)[O-]`?
TIM10 inh: 0.1; NLRP3 yeast inh: -1.9; tim10-1 inh: -15.6; NALP1 inh: 7.8; tim23-1 inh: 12.0

How did COc1ccc(CNC(=O)CN(C(=O)CCC(=O)Nc2ccccn2)c2cccc(C)c2C)cc1 do in these assays?
TIM10 inh: 11.0; NLRP3 yeast inh: 18.4; tim10-1 inh: -0.3; NALP1 inh: 7.4; tim23-1 inh: 11.6

Results for CCN(c1ccccc1)S(=O)(=O)c1ccc(Cl)c(C(=O)N(CC2CCCO2)C2CCS(=O)(=O)C2)c1 (centres undefined) ?
TIM10 inh: 11.3; NLRP3 yeast inh: 16.6; tim10-1 inh: 7.7; NALP1 inh: -9.1; tim23-1 inh: 37.4

How did CN(C)c1ccc(/C=N/n2c(C3CCCCC3)n[nH]c2=S)cc1 do in these assays?
TIM10 inh: 8.6; NLRP3 yeast inh: 28.0; tim10-1 inh: 14.4; NALP1 inh: -5.6; tim23-1 inh: 50.3*; tim23-1 conf: 33.1

How did CCc1c(C)nc2cc(-c3ccc(OC)c(OC)c3)nn2c1NCC1CC1 do in these assays?
TIM10 inh: 13.6; NLRP3 yeast inh: 23.5; tim10-1 inh: 33.1; NALP1 inh: -2.1; tim23-1 inh: 68.5*; tim23-1 conf: 45.9*

What do the screens show for `CC1CCCc2sc3nc(NCc4ccco4)n4ncnc4c3c21` (centres undefined)?
TIM10 inh: 18.3; NLRP3 yeast inh: 23.6; tim10-1 inh: 33.1; NALP1 inh: -0.5; tim23-1 inh: 50.5*; tim23-1 conf: 48.7*

What do the screens show for `CCC(=O)CN(Cc1cc(OC)ccc1OC)S(=O)(=O)c1ccccc1Br`?
TIM10 inh: 2.4; tim10-1 inh: 27.7; tim23-1 inh: 57.7*; tim23-1 conf: 26.1

What do the screens show for `CS(=O)(=O)NCCNc1ncc(C(F)(F)F)cc1Cl`?
TIM10 inh: -5.8; NLRP3 yeast inh: 25.6; tim10-1 inh: 3.6; NALP1 inh: -28.0; tim23-1 inh: 7.6

Results for O=C1CC(SCc2nc3ccccc3[nH]2)C(=O)N1c1ccc(F)cc1 (centres undefined) ?
TIM10 inh: 22.2; NLRP3 yeast inh: -3.7; tim10-1 inh: 23.8; NALP1 inh: -8.8; tim23-1 inh: 26.1

Results for O=C(CN1C(=O)C(=O)N(CCC2=CCCCC2)C1=O)c1c[nH]c2ccccc12 ?
TIM10 inh: 39.5; NLRP3 yeast inh: 5.7; tim10-1 inh: 13.4; tim23-1 inh: 60.0*; tim23-1 conf: 38.8*

How did Cc1cc(NC(=O)c2cccc3c2C(=O)N(C2CCCCC2)C3)ccc1Br do in these assays?
TIM10 inh: 0.5; NLRP3 yeast inh: 15.2; tim10-1 inh: 30.6; NALP1 inh: 12.0; tim23-1 inh: -15.4

What do the screens show for `O=C(Cc1ccc(F)cc1)N/N=C/c1ccccn1`?
TIM10 inh: 0.3; NLRP3 yeast inh: 21.3; tim10-1 inh: 7.6; NALP1 inh: 20.4; tim23-1 inh: 5.4

How did CCOc1ccc2c3c(c(=O)oc2c1OCC)CCCC3 do in these assays?
TIM10 inh: 20.3; NLRP3 yeast inh: 22.0; tim10-1 inh: 38.6; NALP1 inh: -2.5; tim23-1 inh: 52.4*; tim23-1 conf: 38.5*

How did COc1ccc(C(=O)Nc2nc3ccccc3s2)cc1 do in these assays?
TIM10 inh: 5.6; NLRP3 yeast inh: 27.9; tim10-1 inh: -11.6; NALP1 inh: 18.2; tim23-1 inh: 54.7*; tim23-1 conf: 24.6

How did Oc1c(C(c2ccc(Cl)cc2)N2CCCC2)cc(Cl)c2cccnc12 (centres undefined) do in these assays?
TIM10 inh: 19.6; NLRP3 yeast inh: 18.6; tim10-1 inh: -10.3; NALP1 inh: 0.1; tim23-1 inh: 64.3*; tim23-1 conf: 68.3*

How did O=C(NC(=S)NCc1ccccc1)c1ccc(Br)o1 do in these assays?
TIM10 inh: 9.4; NLRP3 yeast inh: 36.9; tim10-1 inh: 29.2; NALP1 inh: 2.7; tim23-1 inh: 61.4*; tim23-1 conf: 26.1

Results for CC(=O)Nc1cc2nc(C)n(Cc3ccccc3[N+](=O)[O-])c2nc1C ?
TIM10 inh: 0.2; NLRP3 yeast inh: 18.0; tim10-1 inh: 12.5; NALP1 inh: 5.3; tim23-1 inh: 14.8

How did O=C(Nc1ccncc1)C1CCN(S(=O)(=O)c2c(Cl)cccc2Cl)CC1 do in these assays?
TIM10 inh: -2.8; NLRP3 yeast inh: 19.4; tim10-1 inh: -9.9; tim23-1 inh: -4.9

How did Oc1ccccc1-c1cc(-c2ccc(F)cc2)n[nH]1 do in these assays?
TIM10 inh: 25.3; NLRP3 yeast inh: 20.4; tim10-1 inh: 39.3; NALP1 inh: 12.1; tim23-1 inh: 67.7*; tim23-1 conf: 60.9*

How did Cc1cc(Cl)ccc1OC(C)C(=O)Nc1ccc([N+](=O)[O-])cn1 (centres undefined) do in these assays?
TIM10 inh: 2.7; NLRP3 yeast inh: 24.1; tim10-1 inh: 14.8; NALP1 inh: 40.1; tim23-1 inh: 40.9

Results for Cc1ccc(-c2nc3sc4c(c3c(=O)n2N)CCCC4)cc1 ?
TIM10 inh: 11.5; NLRP3 yeast inh: 0.7; tim10-1 inh: 24.0; NALP1 inh: -16.4; tim23-1 inh: 38.5
